# Tests used:
# Test in all cases: PBM; 200 nM protein, PBS
# Conditions in all cases: dsDNA, one strand shown
# HESX1 [1] = target: HESX1 (Homo sapiens, UniProt Q9UBX0 95-180, R165K)
# SHOX [2] = target: SHOX (Homo sapiens, UniProt O15266 103-189)
# ALX4 [3] = target: ALX4 (Homo sapiens, UniProt Q9H161 200-286)
# ALX4 [4] = target: ALX4 (Homo sapiens, UniProt Q9H161 200-286, Q225E)
# HESX1 [5] = target: HESX1 (Homo sapiens, UniProt Q9UBX0 95-180)
# ALX1 [6] = target: ALX1 (Homo sapiens, UniProt Q15699 118-204, L144V)
# ALX3 [7] = target: ALX3 (Homo sapiens, UniProt O95076 139-225, N203Q)
# SHOX [8] = target: SHOX (Homo sapiens, UniProt O15266 103-189, R173C)
# ALX1 [9] = target: ALX1 (Homo sapiens, UniProt Q15699 118-204, L144R)
# ALX3 [10] = target: ALX3 (Homo sapiens, UniProt O95076 139-225)
# PROP1 [11] = target: PROP1 (Homo sapiens, UniProt O75360 56-141)
# HESX1 [12] = target: HESX1 (Homo sapiens, UniProt Q9UBX0 95-180, R109Q)
# PROP1 [13] = target: PROP1 (Homo sapiens, UniProt O75360 56-141, R99H)
# ALX3 [14] = target: ALX3 (Homo sapiens, UniProt O95076 139-225, L168Q)
# HESX1 [15] = target: HESX1 (Homo sapiens, UniProt Q9UBX0 95-180, P111T)
# ALX3 [16] = target: ALX3 (Homo sapiens, UniProt O95076 139-225, L168V)
# PROP1 [17] = target: PROP1 (Homo sapiens, UniProt O75360 56-141, F88S)
# HESX1 [18] = target: HESX1 (Homo sapiens, UniProt Q9UBX0 95-180, F115L)
# ALX1 [19] = target: ALX1 (Homo sapiens, UniProt Q15699 118-204)
# ALX3 [20] = target: ALX3 (Homo sapiens, UniProt O95076 139-225, N203S)
# Sequence of ALX3 (Homo sapiens, UniProt O95076 139-225, N203S) (O95076 139-225 N203S): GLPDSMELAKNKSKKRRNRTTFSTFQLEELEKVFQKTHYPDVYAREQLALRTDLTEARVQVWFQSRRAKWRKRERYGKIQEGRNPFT
# Sequence of HESX1 (Homo sapiens, UniProt Q9UBX0 95-180, P111T) (Q9UBX0 95-180 P111T): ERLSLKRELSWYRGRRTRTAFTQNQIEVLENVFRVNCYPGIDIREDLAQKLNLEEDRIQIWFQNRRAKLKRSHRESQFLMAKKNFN
# Sequence of PROP1 (Homo sapiens, UniProt O75360 56-141, F88S) (O75360 56-141 F88S): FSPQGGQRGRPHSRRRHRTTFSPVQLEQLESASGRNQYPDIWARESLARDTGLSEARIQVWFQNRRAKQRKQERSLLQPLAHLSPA
# Sequence of ALX1 (Homo sapiens, UniProt Q15699 118-204, L144V) (Q15699 118-204 L144V): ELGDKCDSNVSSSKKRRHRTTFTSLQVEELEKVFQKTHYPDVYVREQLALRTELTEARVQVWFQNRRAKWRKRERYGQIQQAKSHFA
# Sequence of PROP1 (Homo sapiens, UniProt O75360 56-141) (O75360 56-141): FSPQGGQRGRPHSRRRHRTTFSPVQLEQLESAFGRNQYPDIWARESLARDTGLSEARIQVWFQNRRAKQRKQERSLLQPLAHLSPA
# Sequence of ALX3 (Homo sapiens, UniProt O95076 139-225, N203Q) (O95076 139-225 N203Q): as the sequence (O95076 139-225 N203S) above, with S65Q counted along it
# Sequence of ALX4 (Homo sapiens, UniProt Q9H161 200-286) (Q9H161 200-286): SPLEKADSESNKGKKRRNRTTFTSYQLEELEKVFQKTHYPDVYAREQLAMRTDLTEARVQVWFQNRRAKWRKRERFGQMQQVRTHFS
# Sequence of SHOX (Homo sapiens, UniProt O15266 103-189, R173C) (O15266 103-189 R173C): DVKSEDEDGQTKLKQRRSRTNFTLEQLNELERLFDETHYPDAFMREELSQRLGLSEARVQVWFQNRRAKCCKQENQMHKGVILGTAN
# Sequence of ALX3 (Homo sapiens, UniProt O95076 139-225, L168V) (O95076 139-225 L168V): as the sequence (O95076 139-225 N203S) above, with L30V, S65N counted along it
# Sequence of HESX1 (Homo sapiens, UniProt Q9UBX0 95-180, R109Q) (Q9UBX0 95-180 R109Q): as the sequence (Q9UBX0 95-180 P111T) above, with R15Q, T17P counted along it
# Sequence of ALX4 (Homo sapiens, UniProt Q9H161 200-286, Q225E) (Q9H161 200-286 Q225E): as the sequence (Q9H161 200-286) above, with Q26E counted along it
# Sequence of ALX1 (Homo sapiens, UniProt Q15699 118-204) (Q15699 118-204): as the sequence (Q15699 118-204 L144V) above, with V27L counted along it
# Sequence of HESX1 (Homo sapiens, UniProt Q9UBX0 95-180, R165K) (Q9UBX0 95-180 R165K): as the sequence (Q9UBX0 95-180 P111T) above, with T17P, R71K counted along it
# Sequence of ALX1 (Homo sapiens, UniProt Q15699 118-204, L144R) (Q15699 118-204 L144R): as the sequence (Q15699 118-204 L144V) above, with V27R counted along it
# Sequence of ALX3 (Homo sapiens, UniProt O95076 139-225, L168Q) (O95076 139-225 L168Q): as the sequence (O95076 139-225 N203S) above, with L30Q, S65N counted along it
# Sequence of HESX1 (Homo sapiens, UniProt Q9UBX0 95-180) (Q9UBX0 95-180): as the sequence (Q9UBX0 95-180 P111T) above, with T17P counted along it
# Sequence of ALX3 (Homo sapiens, UniProt O95076 139-225) (O95076 139-225): as the sequence (O95076 139-225 N203S) above, with S65N counted along it
# Sequence of HESX1 (Homo sapiens, UniProt Q9UBX0 95-180, F115L) (Q9UBX0 95-180 F115L): as the sequence (Q9UBX0 95-180 P111T) above, with T17P, F21L counted along it
# Sequence of SHOX (Homo sapiens, UniProt O15266 103-189) (O15266 103-189): as the sequence (O15266 103-189 R173C) above, with C71R counted along it
# Sequence of PROP1 (Homo sapiens, UniProt O75360 56-141, R99H) (O75360 56-141 R99H): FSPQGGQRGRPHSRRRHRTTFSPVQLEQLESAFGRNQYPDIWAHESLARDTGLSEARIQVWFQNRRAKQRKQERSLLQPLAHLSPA
Sequence,binding signal (HESX1 [1]),binding signal (SHOX [2]),binding signal (ALX4 [3]),binding signal (ALX4 [4]),binding signal (HESX1 [5]),binding signal (ALX1 [6]),binding signal (ALX3 [7]),binding signal (SHOX [8]),binding signal (ALX1 [9]),binding signal (ALX3 [10]),binding signal (PROP1 [11]),binding signal (HESX1 [12]),binding signal (PROP1 [13]),binding signal (ALX3 [14]),binding signal (HESX1 [15]),binding signal (ALX3 [16]),binding signal (PROP1 [17]),binding signal (HESX1 [18]),binding signal (ALX1 [19]),binding signal (ALX3 [20])
CAATTATG,"12.7 upbm affinity estimate (log intensity, higher = more binding, comparable within an allelic series)","12.1 upbm affinity estimate (log intensity, higher = more binding, comparable within an allelic series)","13.8 upbm affinity estimate (log intensity, higher = more binding, comparable within an allelic series)","13.1 upbm affinity estimate (log intensity, higher = more binding, comparable within an allelic series)","12.9 upbm affinity estimate (log intensity, higher = more binding, comparable within an allelic series)","11.7 upbm affinity estimate (log intensity, higher = more binding, comparable within an allelic series)","8.45 upbm affinity estimate (log intensity, higher = more binding, comparable within an allelic series)","9.62 upbm affinity estimate (log intensity, higher = more binding, comparable within an allelic series)","11.4 upbm affinity estimate (log intensity, higher = more binding, comparable within an allelic series)","12.4 upbm affinity estimate (log intensity, higher = more binding, comparable within an allelic series)","11.5 upbm affinity estimate (log intensity, higher = more binding, comparable within an allelic series)","9.11 upbm affinity estimate (log intensity, higher = more binding, comparable within an allelic series)","11.5 upbm affinity estimate (log intensity, higher = more binding, comparable within an allelic series)","10.5 upbm affinity estimate (log intensity, higher = more binding, comparable within an allelic series)","11.2 upbm affinity estimate (log intensity, higher = more binding, comparable within an allelic series)","9.96 upbm affinity estimate (log intensity, higher = more binding, comparable within an allelic series)","7.66 upbm affinity estimate (log intensity, higher = more binding, comparable within an allelic series)","7.82 upbm affinity estimate (log intensity, higher = more binding, comparable within an allelic series)","12.3 upbm affinity estimate (log intensity, higher = more binding, comparable within an allelic series)","8.59 upbm affinity estimate (log intensity, higher = more binding, comparable within an allelic series)"
CAATTAGC,"13.2 upbm affinity estimate (log intensity, higher = more binding, comparable within an allelic series)","12.7 upbm affinity estimate (log intensity, higher = more binding, comparable within an allelic series)","14.1 upbm affinity estimate (log intensity, higher = more binding, comparable within an allelic series)","13.5 upbm affinity estimate (log intensity, higher = more binding, comparable within an allelic series)","13.3 upbm affinity estimate (log intensity, higher = more binding, comparable within an allelic series)","11.9 upbm affinity estimate (log intensity, higher = more binding, comparable within an allelic series)","8.26 upbm affinity estimate (log intensity, higher = more binding, comparable within an allelic series)","9.99 upbm affinity estimate (log intensity, higher = more binding, comparable within an allelic series)","11.5 upbm affinity estimate (log intensity, higher = more binding, comparable within an allelic series)","12.6 upbm affinity estimate (log intensity, higher = more binding, comparable within an allelic series)","11.8 upbm affinity estimate (log intensity, higher = more binding, comparable within an allelic series)","9.79 upbm affinity estimate (log intensity, higher = more binding, comparable within an allelic series)","11.9 upbm affinity estimate (log intensity, higher = more binding, comparable within an allelic series)","10.7 upbm affinity estimate (log intensity, higher = more binding, comparable within an allelic series)","11.7 upbm affinity estimate (log intensity, higher = more binding, comparable within an allelic series)","10.1 upbm affinity estimate (log intensity, higher = more binding, comparable within an allelic series)","7.57 upbm affinity estimate (log intensity, higher = more binding, comparable within an allelic series)","7.74 upbm affinity estimate (log intensity, higher = more binding, comparable within an allelic series)","12.8 upbm affinity estimate (log intensity, higher = more binding, comparable within an allelic series)","8.45 upbm affinity estimate (log intensity, higher = more binding, comparable within an allelic series)"
GCAAGGGC,"6.38 upbm affinity estimate (log intensity, higher = more binding, comparable within an allelic series)",,,,"6.38 upbm affinity estimate (log intensity, higher = more binding, comparable within an allelic series)",,,,,,,"6.49 upbm affinity estimate (log intensity, higher = more binding, comparable within an allelic series)",,,"6.49 upbm affinity estimate (log intensity, higher = more binding, comparable within an allelic series)",,,"6.53 upbm affinity estimate (log intensity, higher = more binding, comparable within an allelic series)",,
CTCAATTA,"12.7 upbm affinity estimate (log intensity, higher = more binding, comparable within an allelic series)","12 upbm affinity estimate (log intensity, higher = more binding, comparable within an allelic series)","13.9 upbm affinity estimate (log intensity, higher = more binding, comparable within an allelic series)","13.1 upbm affinity estimate (log intensity, higher = more binding, comparable within an allelic series)","12.7 upbm affinity estimate (log intensity, higher = more binding, comparable within an allelic series)","11.8 upbm affinity estimate (log intensity, higher = more binding, comparable within an allelic series)","8.29 upbm affinity estimate (log intensity, higher = more binding, comparable within an allelic series)","9.56 upbm affinity estimate (log intensity, higher = more binding, comparable within an allelic series)","11.5 upbm affinity estimate (log intensity, higher = more binding, comparable within an allelic series)","12.5 upbm affinity estimate (log intensity, higher = more binding, comparable within an allelic series)","11.5 upbm affinity estimate (log intensity, higher = more binding, comparable within an allelic series)","9.12 upbm affinity estimate (log intensity, higher = more binding, comparable within an allelic series)","11.6 upbm affinity estimate (log intensity, higher = more binding, comparable within an allelic series)","10.5 upbm affinity estimate (log intensity, higher = more binding, comparable within an allelic series)","11.2 upbm affinity estimate (log intensity, higher = more binding, comparable within an allelic series)","9.95 upbm affinity estimate (log intensity, higher = more binding, comparable within an allelic series)","7.64 upbm affinity estimate (log intensity, higher = more binding, comparable within an allelic series)","7.72 upbm affinity estimate (log intensity, higher = more binding, comparable within an allelic series)","12.4 upbm affinity estimate (log intensity, higher = more binding, comparable within an allelic series)","8.43 upbm affinity estimate (log intensity, higher = more binding, comparable within an allelic series)"
ACTAATTG,"13 upbm affinity estimate (log intensity, higher = more binding, comparable within an allelic series)","12.3 upbm affinity estimate (log intensity, higher = more binding, comparable within an allelic series)","13.9 upbm affinity estimate (log intensity, higher = more binding, comparable within an allelic series)","13.4 upbm affinity estimate (log intensity, higher = more binding, comparable within an allelic series)","13 upbm affinity estimate (log intensity, higher = more binding, comparable within an allelic series)","11.9 upbm affinity estimate (log intensity, higher = more binding, comparable within an allelic series)","8.32 upbm affinity estimate (log intensity, higher = more binding, comparable within an allelic series)","9.68 upbm affinity estimate (log intensity, higher = more binding, comparable within an allelic series)","11.5 upbm affinity estimate (log intensity, higher = more binding, comparable within an allelic series)","12.5 upbm affinity estimate (log intensity, higher = more binding, comparable within an allelic series)","11.5 upbm affinity estimate (log intensity, higher = more binding, comparable within an allelic series)","9.82 upbm affinity estimate (log intensity, higher = more binding, comparable within an allelic series)","11.9 upbm affinity estimate (log intensity, higher = more binding, comparable within an allelic series)","10.8 upbm affinity estimate (log intensity, higher = more binding, comparable within an allelic series)","11.6 upbm affinity estimate (log intensity, higher = more binding, comparable within an allelic series)","10.2 upbm affinity estimate (log intensity, higher = more binding, comparable within an allelic series)","7.65 upbm affinity estimate (log intensity, higher = more binding, comparable within an allelic series)","7.98 upbm affinity estimate (log intensity, higher = more binding, comparable within an allelic series)","12.6 upbm affinity estimate (log intensity, higher = more binding, comparable within an allelic series)","8.46 upbm affinity estimate (log intensity, higher = more binding, comparable within an allelic series)"
GTCAATTA,"13.1 upbm affinity estimate (log intensity, higher = more binding, comparable within an allelic series)","12.4 upbm affinity estimate (log intensity, higher = more binding, comparable within an allelic series)","13.9 upbm affinity estimate (log intensity, higher = more binding, comparable within an allelic series)","13.4 upbm affinity estimate (log intensity, higher = more binding, comparable within an allelic series)","13.1 upbm affinity estimate (log intensity, higher = more binding, comparable within an allelic series)","11.8 upbm affinity estimate (log intensity, higher = more binding, comparable within an allelic series)","8.23 upbm affinity estimate (log intensity, higher = more binding, comparable within an allelic series)","9.5 upbm affinity estimate (log intensity, higher = more binding, comparable within an allelic series)","11.4 upbm affinity estimate (log intensity, higher = more binding, comparable within an allelic series)","12.5 upbm affinity estimate (log intensity, higher = more binding, comparable within an allelic series)","11.4 upbm affinity estimate (log intensity, higher = more binding, comparable within an allelic series)","9.32 upbm affinity estimate (log intensity, higher = more binding, comparable within an allelic series)","11.8 upbm affinity estimate (log intensity, higher = more binding, comparable within an allelic series)","10.7 upbm affinity estimate (log intensity, higher = more binding, comparable within an allelic series)","11.6 upbm affinity estimate (log intensity, higher = more binding, comparable within an allelic series)","10.1 upbm affinity estimate (log intensity, higher = more binding, comparable within an allelic series)","7.62 upbm affinity estimate (log intensity, higher = more binding, comparable within an allelic series)","7.69 upbm affinity estimate (log intensity, higher = more binding, comparable within an allelic series)","12.4 upbm affinity estimate (log intensity, higher = more binding, comparable within an allelic series)","8.41 upbm affinity estimate (log intensity, higher = more binding, comparable within an allelic series)"
CTAATTAG,"14 upbm affinity estimate (log intensity, higher = more binding, comparable within an allelic series)","13.6 upbm affinity estimate (log intensity, higher = more binding, comparable within an allelic series)","14.7 upbm affinity estimate (log intensity, higher = more binding, comparable within an allelic series)","14.6 upbm affinity estimate (log intensity, higher = more binding, comparable within an allelic series)","13.7 upbm affinity estimate (log intensity, higher = more binding, comparable within an allelic series)","12.5 upbm affinity estimate (log intensity, higher = more binding, comparable within an allelic series)","8.69 upbm affinity estimate (log intensity, higher = more binding, comparable within an allelic series)","11.1 upbm affinity estimate (log intensity, higher = more binding, comparable within an allelic series)","12.1 upbm affinity estimate (log intensity, higher = more binding, comparable within an allelic series)","13 upbm affinity estimate (log intensity, higher = more binding, comparable within an allelic series)","12.4 upbm affinity estimate (log intensity, higher = more binding, comparable within an allelic series)","10.9 upbm affinity estimate (log intensity, higher = more binding, comparable within an allelic series)","12.6 upbm affinity estimate (log intensity, higher = more binding, comparable within an allelic series)","11.6 upbm affinity estimate (log intensity, higher = more binding, comparable within an allelic series)","12.5 upbm affinity estimate (log intensity, higher = more binding, comparable within an allelic series)","11.3 upbm affinity estimate (log intensity, higher = more binding, comparable within an allelic series)","8.3 upbm affinity estimate (log intensity, higher = more binding, comparable within an allelic series)","8.53 upbm affinity estimate (log intensity, higher = more binding, comparable within an allelic series)","13.2 upbm affinity estimate (log intensity, higher = more binding, comparable within an allelic series)","8.81 upbm affinity estimate (log intensity, higher = more binding, comparable within an allelic series)"
GGCAATTA,"12.3 upbm affinity estimate (log intensity, higher = more binding, comparable within an allelic series)","11.7 upbm affinity estimate (log intensity, higher = more binding, comparable within an allelic series)","13.6 upbm affinity estimate (log intensity, higher = more binding, comparable within an allelic series)","12.9 upbm affinity estimate (log intensity, higher = more binding, comparable within an allelic series)","12.4 upbm affinity estimate (log intensity, higher = more binding, comparable within an allelic series)","11.4 upbm affinity estimate (log intensity, higher = more binding, comparable within an allelic series)","8.35 upbm affinity estimate (log intensity, higher = more binding, comparable within an allelic series)","9.38 upbm affinity estimate (log intensity, higher = more binding, comparable within an allelic series)","11 upbm affinity estimate (log intensity, higher = more binding, comparable within an allelic series)","12.2 upbm affinity estimate (log intensity, higher = more binding, comparable within an allelic series)","11.1 upbm affinity estimate (log intensity, higher = more binding, comparable within an allelic series)","8.87 upbm affinity estimate (log intensity, higher = more binding, comparable within an allelic series)","11.3 upbm affinity estimate (log intensity, higher = more binding, comparable within an allelic series)","10.3 upbm affinity estimate (log intensity, higher = more binding, comparable within an allelic series)","10.9 upbm affinity estimate (log intensity, higher = more binding, comparable within an allelic series)","9.79 upbm affinity estimate (log intensity, higher = more binding, comparable within an allelic series)","7.46 upbm affinity estimate (log intensity, higher = more binding, comparable within an allelic series)","7.6 upbm affinity estimate (log intensity, higher = more binding, comparable within an allelic series)","12 upbm affinity estimate (log intensity, higher = more binding, comparable within an allelic series)","8.36 upbm affinity estimate (log intensity, higher = more binding, comparable within an allelic series)"

# From paper PMC11006913
